Assay [1] is described as follows: qHTS profiling of the MIPE4 collection as inhibitors of Plasmodium falciparum (DD2) proliferation (Rep 2) (AID 743346). The settings on record: P. falciparum Dd2 in erythrocytes, SYBR Green DNA, 72 h; at 28.5 µM. In short, it runs like this: (§1)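 Parasite DNA was quantified by SYBR Green I fluorescence (ex 485, em 535 nm) after overnight lysis in saponin/Triton buffer at room temperature. Cultures at 0.3% parasitemia and 2.5% hematocrit were first exposed to compound for 72 h at 37 C; signals were normalised to artemisinin (0.29 uM) and vehicle wells.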

The conditions of assay [2]: Ebola virus entry assay, green fluorescence channel.
The conditions of assay [3]: Ebola virus entry assay, blue channel fluorescence.
The conditions of assay [4]: Ebola virus entry assay, ratio channel.
For assay [5] the following is noted: Ebola virus entry assay, reporter ratio channel; Channel type: primary.
The conditions of assay [6]: Ebola virus entry assay, green channel fluorescence.
The conditions of assay [7]: Ebola virus entry assay, blue channel (ratio component).
Assay [8] in a line: qHTS assay for measurement of the activity of small molecule inhibitors on Zika virus induced Caspase-3 activity in human iPSC derived neural progenitor cells (hNPCs) (AID 1224857; active = well fitted curve in the direction sought with a large enough effect; an effect the other way counts as inactive or inconclusive; note: % of control where 0% means no effect; nearly all actives have a fitted effect of over 65% in size). The procedure, abridged: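 Caspase-3/7 induction by a 6-hour ZIKV infection was quantified with a luminescent Caspase-Glo 3/7 reagent incubated 30 minutes at room temperature. Compounds were preincubated with hNPCs for 1 hour; inhibition was calculated against uninfected and infected control wells.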
(In general: qHTS replaces the single test concentration by a dilution series.)

Assay [9] is described as follows: qHTS assay for measurement of the activity of small molecule inhibitors on Zika virus induced Caspase-3 activity in human astrocytoma cells (AID 1224859; active = well fitted curve in the direction sought with a large enough effect; an effect the other way counts as inactive or inconclusive;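 note: plate controls were ZIKV-infected untreated cells for no effect and uninfected cells for full effect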). In short, it runs like this:
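In SNB-19 cells plated at 250 cells/well and grown 16-20 h, compounds were applied 1 h before ZIKV (2 FFU/cell). Six hours later caspase-3/7 luminescence was recorded.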

Assay [10] is described as follows: Immunotoxin (HA22) sensitization/mitigation study. Vehicle arm (PBS) (AID 1159510). Note: potency is the fitted concentration of half-maximal effect.
The nature of assay [11]: Immunotoxin (SS1P) sensitization/mitigation study. Vehicle arm (DMEM) (AID 1159513).
Assay [12] is described as follows: qHTS profiling for inhibitors of Plasmodium falciparum (HB3) proliferation (AID 743324; active = well fitted curve in the direction sought with a large enough effect; an effect the other way counts as inactive or inconclusive;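 note: 100% = DMSO vehicle wells and 0% = artemisinin-treated control wells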). The settings on record: Plasmodium falciparum HB3 blood-stage proliferation; at 28.7 µM (top of the series). In short, it runs like this: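 SYBR Green fluorescence (485 ex/535 em) of lysed cultures, incubated overnight at room temperature in the dark, quantifies parasite DNA. Infected erythrocytes at 0.3% parasitemia and 2.5% hematocrit were exposed 72 h; values normalized to DMSO and 0.29 uM artemisinin controls.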

A short description of assay [13]: qHTS profiling of the MIPE4 collection as inhibitors of Plasmodium falciparum (3D7) proliferation (AID 743344).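 Note: scaled between DMSO vehicle wells and 0.29 µM artemisinin as full inhibition.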 The settings on record: P. falciparum 3D7 in erythrocytes, SYBR Green DNA fluorescence, 72 h; at 28.5 µM. In short, it runs like this:
as §1

Assay [14] in a line: qHTS profiling of the MIPE4 collection as inhibitors of Plasmodium falciparum (DD2) proliferation (AID 743345). Conditions: P. falciparum Dd2 in erythrocytes, SYBR Green DNA, 72 h; at 28.5 µM. The procedure, abridged:
as §1

A short description of assay [15]: qHTS profiling of the MIPE4 collection as inhibitors of Plasmodium falciparum (HB3) proliferation (AID 743347).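 Note: plate controls were DMSO vehicle wells for no effect and artemisinin wells for full effect.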 The settings on record: P. falciparum HB3 in erythrocytes, SYBR Green DNA, 72 h; at 28.5 µM. In short, it runs like this:
as §1

The nature of assay [16]: High-throughput drug toxicity screening in the BPDCN cell line Gen2.2 (AID 1224824).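 Note: cells exposed to compounds for 48 h before reading.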 The settings on record: Gen2.2 BPDCN cells; at 45.8 µM (top of the series). In short, it runs like this:
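CellTiter-Glo luminescence after 48 h compound exposure of Gen2.2 cells; percent activity set with DMSO as 100% and bortezomib (9.2 uM final) as 0%. Cells seeded at 500 per well, RPMI + 10% FBS, 37 °C.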

Assay [17] in a line: High-throughput drug toxicity screening in the BPDCN cell line Cal-1 (AID 1224825). Conditions: Cal-1 BPDCN cell viability, qHTS; at 45.8 µM (top of the series). The procedure, abridged: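 CellTiter-Glo luminescence after 48 h compound exposure; percent activity scaled with DMSO as 100% and bortezomib (9.2 uM final) as 0%. Cal-1 cells seeded at 500/well in RPMI, 10% FBS, no phenol red.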

The nature of assay [18]: qHTS Screen of the MIPE 4.0 Collection Against Ewings Sarcoma (RDES) (AID 1259252; active = well fitted curve in the direction sought with a large enough effect; an effect the other way counts as inactive or inconclusive;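 note: 100% = DMSO-treated cells and 0% = medium-only wells without cells; nearly all actives have a fitted effect of over 35% in size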). In short, it runs like this: (§2)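 Dose series incubated 48 h with cells in RPMI plus 5% FBS, glutamine and penicillin/streptomycin; cell viability then quantified via CellTiter-Glo.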
A short description of assay [19]: qHTS Screen of the MIPE 4.0 Collection Against Ewings Sarcoma (TC71) (AID 1259253; active = well fitted curve in the direction sought with a large enough effect; an effect the other way counts as inactive or inconclusive;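 note: 100% = DMSO-treated cells and 0% = medium-only wells without cells; nearly all actives have a fitted effect of over 40% in size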). The procedure, abridged:
as §2

Assay [20] in a line: qHTS Screen of the MIPE 4.0 Collection Against Ewings Sarcoma (EW8) (AID 1259255; active = well fitted curve in the direction sought with a large enough effect; an effect the other way counts as inactive or inconclusive;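 note: 100% = DMSO-treated cells and 0% = medium-only wells without cells; nearly all actives have a fitted effect of over 35% in size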). The procedure, abridged: as §2

Results on 16 compounds are retold here after PubChem BioAssay (NCATS).

Records with an inconclusive call do not appear. For part of these data: Results with a measured potency or affinity are listed apart. The source made the active and inactive calls. Unless noted, the rule behind the calls is not given here.
Throughout, for efficacy: 0% is about no effect.

As usually defined, the AC50 is the concentration giving half of the maximal activity seen. Turning to `CN(C)[C@@H](CCOc1cccc2ccccc12)c1ccccc1`, the parasite growth, % of control (lower = inhibition) in [1] amounted to 31.8%. For the same compound, the efficacy in [2] is -116% (inactive). The concentration at half-maximal activity (AC50) in assay [3] was 7.08 µM (active); in assay [4], 3.16 µM (active); in [5] it was 3.16 µM (active).

As for `Cc1ccc(N=CN(C)C=Nc2ccc(C)cc2C)c(C)c1`, the efficacy in [2] was -16% (inactive). Also, the call in [3], in assay [6], in assay [5], in assay [7] and in assay [9] was inactive. The Potency result in assay [8] was “inactive”.

Consider `CCCCCCCCC(=O)NCc1ccc(O)c(OC)c1`, for which the efficacy in [2] is -29.4% (inactive). The compound was called inactive in assay [3], in assay [6], in [5], in assay [7] and in assay [9]. In assay [8], the Potency result is “inactive”.

For the compound `Cc1[nH]c(=O)c(C#N)cc1-c1ccc2nccn2c1`, in assay [2], the efficacy is -27% (inactive). Also, the call in assay [3], in [6], in assay [5], in assay [7] and in assay [11] was inactive. Also, the Potency result in assay [10] was “inactive”.

On to `O=C(O)c1nn(Cc2ccc(Cl)cc2Cl)c2ccccc12`, for which the remaining proliferation (% of control), lower = more inhibition in assay [12] turned out to be 104%. In addition, in assay [13], the parasite growth, % of DMSO control was found to be 75.4%. For the same compound, the parasite growth remaining, % of DMSO control (lower = more inhibition) in assay [14] was found to be 99.8%. In addition, the parasite growth, % of control (lower = inhibition) in [1] was determined as 101%. The growth, % of control in [15] turned out to be 81.1%. Moreover, the efficacy in assay [2] is 44.2% (inactive). The compound was called inactive in assay [3], in assay [6], in assay [5], in assay [7], in [11] and in [9]. The Potency entry in assay [10], in [8], in assay [18], in assay [19] and in [20] was “inactive” in each case. For the same compound, in assay [16], the cell viability, % of control (lower = more cytotoxic) turned out to be 98.4%. In [17], this compound showed a viability (% of control) of 95.1%.

For the compound `CC[C@H](O)C(C[C@H](C)N(C)C)(c1ccccc1)c1ccccc1`, the efficacy in assay [2] was 49.4% (inactive). Also, the values for the AC50 in assay [3], in assay [4] and in assay [5] were 11.2 µM (active), 8.91 µM (active) and 8.91 µM (active), respectively. Also, the compound was called inactive in assay [9].

As to `COCC(=O)N(c1c(C)cccc1C)C(C)C(=O)OC` (centres undefined), the efficacy in assay [2] is -46.6% (inactive). Further, the result in assay [3], in [6], in assay [5], in assay [7] and in [9] was inactive. Moreover, in assay [8], the Potency entry was “inactive”.

For `ClC1=C(Cl)C2(Cl)C(CBr)CC1(Cl)C2(Cl)Cl` (centres undefined), in assay [2], the efficacy was -23.9% (inactive). In addition, the result in assay [3], in [5], in assay [7] and in assay [9] was inactive. The Potency entry in assay [8] was “inactive”.

For the compound `NC(=O)c1ncn([C@@H]2O[C@H](CO)[C@@H](O)[C@H]2O)c1N`, the efficacy in [2] was -19.4% (inactive). Moreover, the result in [3], in assay [6], in assay [5], in assay [7] and in assay [11] was inactive. In assay [10], the Potency entry is “inactive”.

As for `Oc1ccc([C@H]2CNCc3c2ccc(O)c3O)cc1O`, the efficacy in [2] was 69.3% (inactive). Also, the AC50 in assay [3], in assay [4] and in assay [5] was 14.1 µM (active) throughout. Moreover, the result in assay [9] was inactive.

Take `C[C@]12CCC(=O)C=C1CC[C@@H]1[C@@H]2[C@@H](O)C[C@@]2(C)[C@H]1CC[C@]2(O)C(=O)CO`: the efficacy in assay [2] was 14.5% (inactive). Moreover, the outcome in [3], in assay [6], in assay [5], in [7] and in assay [11] was inactive. The Potency in assay [10] was 0.296 µM (active).

`Cc1cc(C(C)(C)C)cc(C)c1CC1=NCCN1` displayed a parasite growth, % of DMSO control in assay [13] of 58.8%. In addition, the parasite growth remaining, % of DMSO control (lower = more inhibition) in assay [14] came to 38.8%. The same compound gave a growth, % of control in assay [15] of 84.3%. Besides, the efficacy in assay [2] was 93.8% (inactive). The AC50 in assay [3] is 14.1 µM (active); in assay [4], 12.6 µM (active); in assay [5], 12.6 µM (active).

Turning to `CC(C)(O)C(Cl)(Cl)Cl`, the efficacy in [2] was -12.3% (inactive). Further, the compound was classed as inactive in assay [3], in [6], in assay [5], in [7] and in assay [9].

Turning to `O=C(N[C@H]1N=C(c2ccccc2F)c2cccc3c2N(CC3)C1=O)c1cc2ccccc2[nH]1`, in [2], the efficacy was -43.7% (inactive). Also, the concentration at half-maximal activity (AC50) was 17.8 µM (active) in assay [3], 20 µM (active) in assay [4] and 20 µM (active) in [5]. Also, the compound was called inactive in [9].

For the compound `CN1C(=O)CN=C(c2ccccc2)c2cc([N+](=O)[O-])ccc21`, in assay [2], the efficacy is 23.9% (inactive). For the same compound, the outcome in assay [3], in assay [6], in [5], in [7] and in assay [9] was inactive. Besides, in [8], the Potency entry was “inactive”.

Turning to `NC(=O)OCCCc1ccccc1`, the efficacy in assay [2] is 24.7% (inactive). For the same compound, the call in [3], in assay [6], in assay [5], in assay [7] and in assay [9] was inactive. In addition, the Potency entry in assay [8] is “inactive”.
